Experimental data as given in PubChem BioAssay (NCATS).
Inconclusive results are not listed. The source made the active and inactive calls. Calls follow the shape of the dose curve; as a rule, active = well fitted inhibition curve with a large enough effect; inconclusive = small, poorly fitted or top-dose-only effect; inactive = flat fitted curve, though single readings scatter.

Assays:
ECU = assay: qHTS profiling for inhibitors of Plasmodium falciparum proliferation (AID 504749); details: P. falciparum in erythrocytes, SYBR Green DNA, 72 h; series mostly up to 28.7 µM
How it was run: (§1)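 Fluorescence of SYBR Green-bound parasite DNA, read at 485/535 nm, served as the growth measure. Infected erythrocytes were cultured with compound 72 h; artemisinin (0.29 uM) and DMSO wells defined the normalization range.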

FAB9 = assay: as above; details: P. falciparum in erythrocytes, SYBR Green DNA, 72 h; series mostly up to 28.7 µM
How it was run: as §1

GB4 = assay: as above; details: P. falciparum in erythrocytes, SYBR Green DNA, 72 h; series mostly up to 28.7 µM
How it was run: as §1

HB3 = assay: as above; details: P. falciparum in erythrocytes, SYBR Green DNA, 72 h; series mostly up to 28.7 µM
How it was run: as §1

ICS = assay: as above; details: P. falciparum in erythrocytes, SYBR Green DNA, 72 h; series mostly up to 28.7 µM
How it was run: as §1

JCK = assay: as above; details: P. falciparum in erythrocytes, SYBR Green DNA, 72 h; series mostly up to 28.7 µM
How it was run: as §1

N140 = assay: as above; details: P. falciparum in erythrocytes, SYBR Green DNA, 72 h; series mostly up to 28.7 µM
How it was run: as §1

P93_24 = assay: as above; details: P. falciparum in erythrocytes, SYBR Green DNA, 72 h; series mostly up to 28.7 µM
How it was run: as §1

P94_40 = assay: as above; details: P. falciparum in erythrocytes, SYBR Green DNA, 72 h; series mostly up to 28.7 µM
How it was run: as §1

PAD = assay: as above; details: P. falciparum in erythrocytes, SYBR Green DNA, 72 h; series mostly up to 28.7 µM
How it was run: as §1

PC26 = assay: as above; details: P. falciparum in erythrocytes, SYBR Green DNA, 72 h; series mostly up to 28.7 µM
How it was run: as §1

PC49 = assay: as above; details: P. falciparum in erythrocytes, SYBR Green DNA, 72 h; series mostly up to 28.7 µM
How it was run: as §1

SC27B = assay: as above; details: P. falciparum in erythrocytes, SYBR Green DNA, 72 h; series mostly up to 28.7 µM
How it was run: as §1

TAB113 = assay: as above; details: P. falciparum in erythrocytes, SYBR Green DNA, 72 h; series mostly up to 28.7 µM
How it was run: as §1

W2 = assay: as above; details: P. falciparum in erythrocytes, SYBR Green DNA, 72 h; series mostly up to 28.7 µM
How it was run: as §1

HEK293 = assay: Cytotoxic Profiling of Annotated Libraries Using Quantitative High-Throughput Screening (AID 1296008); details: Five cell lines viability, CellTiter-Glo ATP luminescence, 48-72 h; max response: active compounds read low; as to max response: % is scaled to controls: 0 for no effect and ±100 for the full control effect
How it was run: (§2)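 Compounds were pin-transferred onto cells and incubated 48 or 72 hr at 37 degree Celsius, 95% humidity. CellTiter-Glo was added, plates sat 10 min at room temperature, then ATP-coupled luminescence was imaged as the viability read-out.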

CRL-7250 = normal cell line; assay: as above; details: Five cell lines viability, CellTiter-Glo ATP luminescence, 48-72 h; active compounds read low
How it was run: as §2

PC15 = assay: qHTS profiling for inhibitors of Plasmodium falciparum proliferation (AID 504749); details: P. falciparum in erythrocytes, SYBR Green DNA, 72 h; series mostly up to 28.7 µM
How it was run: as §1

TAB109 = assay: as above; details: P. falciparum in erythrocytes, SYBR Green DNA, 72 h; series mostly up to 28.7 µM
How it was run: as §1

TAB165 = assay: as above; details: P. falciparum in erythrocytes, SYBR Green DNA, 72 h; series mostly up to 28.7 µM
How it was run: as §1
Also: nearly all actives have a fitted effect of over 60% in size.
Potency is read from the fitted curve at half-maximal effect.

CC(=O)Nc1ccc(NC(=S)NC(=O)c2ccc(C(C)(C)C)cc2)cc1
inactive: Potency (ECU) | Potency (FAB9) | Potency (GB4) | Potency (HB3) | Potency (JCK) | Potency (N140) | Potency (P93_24) | Potency (P94_40) | Potency (PAD) | Potency (PC26) | Potency (PC49) | Potency (SC27B) | Potency (TAB113)
active: Potency (ICS) 12.6 µM | Potency (W2) 7.57 µM | Potency (HEK293) 0.651 µM

Oc1ccc(/C=C/c2cc(O)cc(O)c2)cc1
inactive: max response (CRL-7250) -2.32% | max response (HEK293) -3.47%

CN(Cc1ccccc1)Cc1ccccc1
inactive: Potency (ECU) | Potency (FAB9) | Potency (GB4) | Potency (HB3) | Potency (ICS) | Potency (JCK) | Potency (N140) | Potency (P93_24) | Potency (P94_40) | Potency (PAD) | Potency (PC15) | Potency (PC26) | Potency (PC49) | Potency (SC27B) | Potency (TAB109) | Potency (TAB113) | Potency (TAB165)

CCN(CC)C(=S)S
inactive: Potency (ECU) | Potency (FAB9) | Potency (GB4) | Potency (HB3) | Potency (ICS) | Potency (JCK) | Potency (N140) | Potency (P93_24) | Potency (P94_40) | Potency (PAD) | Potency (PC15) | Potency (PC26) | Potency (PC49) | Potency (SC27B) | Potency (TAB109) | Potency (TAB113) | Potency (TAB165)

CCN(CC)CCOCCOC(=O)C(CC)(CC)c1ccccc1
inactive: outcome (CRL-7250)

O=C(O)c1ccc(NC(=O)[C@H](Cc2ccc(O)cc2)NC(=O)c2ccccc2)cc1
inactive: Potency (ECU) | Potency (FAB9) | Potency (GB4) | Potency (HB3) | Potency (ICS) | Potency (JCK) | Potency (N140) | Potency (P93_24) | Potency (P94_40) | Potency (PAD) | Potency (PC15) | Potency (PC26) | Potency (PC49) | Potency (SC27B) | Potency (TAB109) | Potency (TAB113) | Potency (TAB165)

OC/C=C/c1ccccc1
inactive: Potency (ECU) | Potency (FAB9) | Potency (GB4) | Potency (HB3) | Potency (ICS) | Potency (JCK) | Potency (N140) | Potency (P93_24) | Potency (P94_40) | Potency (PAD) | Potency (PC15) | Potency (PC26) | Potency (PC49) | Potency (SC27B) | Potency (TAB109) | Potency (TAB113) | Potency (TAB165)

CN(C)CCCSc1ccccc1NC(=O)/C=C/c1ccccc1
inactive: Potency (ECU) | Potency (FAB9) | Potency (HB3) | Potency (ICS) | Potency (JCK) | Potency (N140) | Potency (P93_24) | Potency (P94_40) | Potency (PAD) | Potency (PC15) | Potency (PC26) | Potency (PC49) | Potency (SC27B) | Potency (TAB113) | Potency (TAB165) | max response (CRL-7250) -4.07%
active: Potency (W2) 6.01 µM

COC(=O)[C@@H](N)CS
inactive: Potency (ECU) | Potency (FAB9) | Potency (GB4) | Potency (HB3) | Potency (ICS) | Potency (JCK) | Potency (N140) | Potency (P93_24) | Potency (P94_40) | Potency (PAD) | Potency (PC15) | Potency (PC26) | Potency (PC49) | Potency (SC27B) | Potency (TAB109) | Potency (TAB113) | Potency (TAB165)

CC(C)[C@@H](N)C(=O)O
inactive: Potency (ECU) | Potency (FAB9) | Potency (GB4) | Potency (HB3) | Potency (ICS) | Potency (JCK) | Potency (N140) | Potency (P93_24) | Potency (P94_40) | Potency (PAD) | Potency (PC15) | Potency (PC26) | Potency (PC49) | Potency (SC27B) | Potency (TAB109) | Potency (TAB113) | Potency (TAB165)

C[C@]12CC[C@@H]3c4ccc(OC(=O)c5ccccc5)cc4CC[C@H]3[C@@H]1CC[C@@H]2O
inactive: Potency (ECU) | Potency (FAB9) | Potency (GB4) | Potency (HB3) | Potency (JCK) | Potency (N140) | Potency (P93_24) | Potency (P94_40) | Potency (PAD) | Potency (PC15) | Potency (PC26) | Potency (PC49) | Potency (SC27B) | Potency (TAB109) | Potency (TAB113) | Potency (TAB165) | outcome (CRL-7250) | max response (HEK293) -10%
active: Potency (ICS) 11.2 µM | Potency (W2) 10.7 µM

CC/C=C\C/C=C\C/C=C\C/C=C\C/C=C\CCCC(=O)O
inactive: Potency (ECU) | Potency (FAB9) | Potency (GB4) | Potency (HB3) | Potency (ICS) | Potency (JCK) | Potency (N140) | Potency (P93_24) | Potency (P94_40) | Potency (PAD) | Potency (PC15) | Potency (PC26) | Potency (PC49) | Potency (SC27B) | Potency (TAB109) | Potency (TAB113) | Potency (TAB165)

Cc1ncc(COP(=O)(O)O)c(CN)c1O
inactive: Potency (ECU) | Potency (FAB9) | Potency (GB4) | Potency (HB3) | Potency (ICS) | Potency (JCK) | Potency (N140) | Potency (P93_24) | Potency (P94_40) | Potency (PAD) | Potency (PC15) | Potency (PC26) | Potency (PC49) | Potency (SC27B) | Potency (TAB109) | Potency (TAB113) | Potency (TAB165)

O=C1c2ccccc2C(=O)c2c1ccc(O)c2O
inactive: Potency (ECU) | Potency (FAB9) | Potency (GB4) | Potency (HB3) | Potency (ICS) | Potency (JCK) | Potency (N140) | Potency (P93_24) | Potency (P94_40) | Potency (PAD) | Potency (PC15) | Potency (PC26) | Potency (PC49) | Potency (SC27B) | Potency (TAB109) | Potency (TAB113) | Potency (TAB165) | Potency (W2) | max response (CRL-7250) -3.43%

COC(=O)c1ccccc1O
inactive: Potency (ECU) | Potency (FAB9) | Potency (GB4) | Potency (HB3) | Potency (ICS) | Potency (JCK) | Potency (N140) | Potency (P93_24) | Potency (P94_40) | Potency (PAD) | Potency (PC15) | Potency (PC26) | Potency (PC49) | Potency (SC27B) | Potency (TAB109) | Potency (TAB113) | Potency (TAB165)

O=P(O)(O)OP(=O)(O)OP(=O)(O)O
inactive: Potency (ECU) | Potency (FAB9) | Potency (GB4) | Potency (HB3) | Potency (ICS) | Potency (JCK) | Potency (N140) | Potency (P93_24) | Potency (P94_40) | Potency (PAD) | Potency (PC15) | Potency (PC26) | Potency (PC49) | Potency (SC27B) | Potency (TAB109) | Potency (TAB113) | Potency (TAB165)

CC(C)(C)c1ccc(CN2CCN(C(c3ccccc3)c3ccc(Cl)cc3)CC2)cc1 (stereo not drawn)
inactive: max response (CRL-7250) 1.08%

F[Si-2](F)(F)(F)(F)F
inactive: Potency (ECU) | Potency (FAB9) | Potency (GB4) | Potency (HB3) | Potency (ICS) | Potency (JCK) | Potency (N140) | Potency (P93_24) | Potency (P94_40) | Potency (PAD) | Potency (PC15) | Potency (PC26) | Potency (PC49) | Potency (SC27B) | Potency (TAB109) | Potency (TAB113) | Potency (TAB165)
